Source: PubChem BioAssay
CYP2C19 activ: activators of human cytochrome P450 2C19 | P33261 | recombinant CYP2C19, luciferin-H EGE luminescence; active compounds read high; 0 = fully inhibited enzyme, 1 = untreated enzyme | activation factor at 5 µM | AID 1025 | 96,000 tested, under 10 active;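 active means activation factor of at least 2 at 5 µM in the primary screen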
MRP1 act: activators of MRP-1; H69AR cells + doxorubicin, viability rescue, CellTiter-Glo; viability increase, % at 10 µM; 140,000 tested, 0.61% active; AID 799;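 active means viability gain under doxorubicin at or above a set limit, the compound median plus 3 SD, cut at about 4.7% in these data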;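 further: MRP-1 overexpressing cells given doxorubicin 25 µM after compound pretreatment; 18-22 h compound pretreatment then 72 h with doxorubicin before readout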
CYP2C9 act: increases human cytochrome P450 2C9 activity; activation factor at 5 µM; recombinant CYP2C9, luciferin-H conversion, luminescence; active compounds read high; factor 1 = untreated enzyme, 0 = blocked; P11712; 96,000 tested, 1.4% active;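 active means activation factor of 2 or more for CYP2C9 at a 5 µM dose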
Target sequence (P11712 whole entry, looked up): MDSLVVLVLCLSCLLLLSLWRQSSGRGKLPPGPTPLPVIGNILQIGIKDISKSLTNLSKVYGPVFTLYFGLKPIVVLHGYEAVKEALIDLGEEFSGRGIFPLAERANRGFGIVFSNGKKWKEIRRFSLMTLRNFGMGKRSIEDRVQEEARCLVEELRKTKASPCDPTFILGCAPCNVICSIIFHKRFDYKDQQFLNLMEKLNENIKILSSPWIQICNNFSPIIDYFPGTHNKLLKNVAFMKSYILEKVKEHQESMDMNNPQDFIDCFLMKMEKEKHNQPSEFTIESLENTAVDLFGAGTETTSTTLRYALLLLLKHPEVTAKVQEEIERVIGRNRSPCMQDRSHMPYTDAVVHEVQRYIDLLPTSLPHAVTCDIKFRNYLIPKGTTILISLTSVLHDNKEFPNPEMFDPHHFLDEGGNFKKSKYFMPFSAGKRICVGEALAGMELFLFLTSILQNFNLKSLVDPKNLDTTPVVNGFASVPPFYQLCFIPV
MRP resist rev: MRP-mediated drug resistance reversal | differential viability (reversal), % at 10 µM | 85,000 tested, 0.04% active | H69AR cells + 2 uM doxorubicin, CellTiter-Glo, 72 h | AID 602;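 active means viability drop by adding the cancer drug above about 55%, with treated viability meeting a 40% cutoff, limit read from the data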;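 further: larger differential means the compound sensitizes cells more to doxorubicin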
CYP2C9 inhib: inhibitors of human CYP2C9 | P11712 | CYP2C9 Supersomes, luciferin-H conversion, luminescence | inhibition, % at 5 µM | 96,000 tested, 20% active | AID 777;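 active means blocking of liver enzyme CYP2C9 beyond about 50% at 5 µM, limit read from the data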
CYP2C19 inhib: blocks human cytochrome P450 2C19; P33261; CYP2C19 Supersomes, luciferin-H EGE luminescence, 30 min; inhibition, % at 5 µM; 96,000 tested, 21% active; AID 778;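 active means CYP2C19 inhibition above a set limit at 5 µM in the primary screen, cut at about 50% in these data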
A number is an active result. An excerpt weighted towards active compounds, which were near 21% of everything screened.

O=C(Oc1cc(-c2ccccc2)no1)c1ccc(F)cc1 was read as CYP2C19 activ inactive, MRP1 act inactive, CYP2C9 act inactive, MRP resist rev inactive, CYP2C9 inhib inactive and CYP2C19 inhib inactive.
O=C1c2ccccc2C(=O)N1CCCN1CCN(CCCN2C(=O)c3ccccc3C2=O)CC1 was read as MRP resist rev inactive.
Screening CCOc1ccccc1C1CC(=O)Nc2cc3c(cc21)OCCO3 (centres undefined) returned CYP2C19 activ inactive, MRP1 act inactive, CYP2C9 act inactive, MRP resist rev inactive, CYP2C9 inhib 69 and CYP2C19 inhib 54.
For CC(C)CC(/C(O)=C(\C#N)c1nc2ccccc2[nH]1)N1C(=O)c2ccccc2C1=O (centres undefined) the results were CYP2C19 activ inactive, MRP1 act inactive, CYP2C9 act inactive, MRP resist rev inactive, CYP2C9 inhib 95 and CYP2C19 inhib 96.
CCOC(=O)c1ccccc1NS(=O)(=O)c1ccc(OCC)cc1 was read as CYP2C19 activ inactive, MRP1 act inactive, CYP2C9 act inactive, MRP resist rev inactive, CYP2C9 inhib inactive and CYP2C19 inhib 70.
CN1c2ccsc2C(O)=C(C(=S)Nc2ccc(F)c(Cl)c2)S1(=O)=O was read as CYP2C19 activ inactive, MRP1 act inactive, CYP2C9 act inactive, MRP resist rev inactive, CYP2C9 inhib 84.1 and CYP2C19 inhib inactive.
`CN(c1nc(-c2ccccc2)cs1)C1CCS(=O)(=O)C1` (centres undefined) gave CYP2C19 activ inactive, MRP1 act inactive, CYP2C9 act inactive, MRP resist rev inactive, CYP2C9 inhib inactive and CYP2C19 inhib 58.
Screening CCOC(=O)c1ccccc1N=N/C(C(C)=O)=C(/C)O returned MRP1 act inactive.
For COc1cccc(CNn2cnnc2)c1OCc1ccc(F)cc1 the results were CYP2C19 activ inactive, MRP1 act inactive, CYP2C9 act inactive, MRP resist rev inactive, CYP2C9 inhib 57 and CYP2C19 inhib 86.
Cc1noc(NS(=O)(=O)c2ccc(NC(=O)CSc3n[nH]c(-c4ccccc4)n3)cc2)c1C was read as CYP2C19 activ inactive, MRP1 act inactive, CYP2C9 act inactive, MRP resist rev inactive, CYP2C9 inhib inactive and CYP2C19 inhib inactive.
Screening CCCCSc1c(C)c2cc3c(cc2[nH]c1=O)OCO3 returned CYP2C19 activ inactive, MRP1 act inactive, CYP2C9 act inactive, MRP resist rev inactive, CYP2C9 inhib inactive and CYP2C19 inhib 86.
`O=C(NCc1ccc2c(c1)OCO2)C1CCN(Cc2cnn(-c3ccccc3)c2-n2cccc2)CC1` gave CYP2C19 activ inactive, MRP1 act inactive, CYP2C9 act inactive, MRP resist rev inactive, CYP2C9 inhib 51.4 and CYP2C19 inhib inactive.
`O=C(NCCc1csc(-c2ccccc2)n1)c1cccs1` gave CYP2C19 activ inactive, MRP1 act inactive, CYP2C9 act inactive, MRP resist rev inactive, CYP2C9 inhib 74 and CYP2C19 inhib inactive.
`CCOc1cc(NC(=S)Nc2cccc(OC)c2)c(OCC)cc1NC(=O)C(C)C` gave CYP2C19 activ inactive, MRP1 act inactive, CYP2C9 act inactive, CYP2C9 inhib inactive and CYP2C19 inhib inactive.
`CCC1Oc2ccccc2N(CC(=O)Nc2ccccc2OC)C1=O` (centres undefined) gave CYP2C19 activ inactive, MRP1 act inactive, CYP2C9 act inactive, MRP resist rev inactive, CYP2C9 inhib 63 and CYP2C19 inhib 78.
`CCCCn1c(N2CCC(Cc3ccccc3)CC2)nc2c1c(=O)[nH]c(=O)n2C` gave CYP2C19 activ inactive, MRP1 act inactive, CYP2C9 act inactive, MRP resist rev inactive, CYP2C9 inhib inactive and CYP2C19 inhib 66.
For COc1ccc2ncc(OC(C)=O)cc2c1 the results were MRP1 act inactive.
`NC(=O)COC(=O)C(Cc1ccccc1)NS(=O)(=O)c1ccccc1F` (centres undefined) gave CYP2C19 activ inactive, CYP2C9 act inactive, MRP resist rev inactive, CYP2C9 inhib inactive and CYP2C19 inhib 58.4.
COC(=O)c1c(-c2ccccc2)csc1NC(=O)CSc1ncnc2sc(C)c(C)c12 was read as CYP2C19 activ inactive, MRP1 act inactive, CYP2C9 act inactive, CYP2C9 inhib 71 and CYP2C19 inhib inactive.
Screening CS(=O)(=O)N(CC(=O)N1CCN(c2ccccc2)CC1)c1cc(C(F)(F)F)ccc1Cl returned CYP2C19 activ inactive, MRP1 act inactive, CYP2C9 act 2.1, MRP resist rev inactive, CYP2C9 inhib inactive and CYP2C19 inhib inactive.
Screening O=C(Cc1ccccc1[N+](=O)[O-])NCCSCc1c(F)cccc1Cl returned CYP2C19 activ inactive, MRP1 act inactive, CYP2C9 act inactive, CYP2C9 inhib inactive and CYP2C19 inhib inactive.
For O=C(CSc1nc2c(sc3ccccc32)c(=O)n1-c1ccccc1)NCc1ccco1 the results were MRP1 act inactive.
`Cc1cc(=O)oc2ccc(OCC(=O)NCc3ccco3)cc12` gave CYP2C19 activ inactive, MRP1 act inactive, CYP2C9 act inactive, MRP resist rev inactive, CYP2C9 inhib inactive and CYP2C19 inhib inactive.
C=CCn1c(SCc2cc(=O)n3ccsc3n2)nnc1C1CCCCC1 was read as CYP2C19 activ inactive, MRP1 act inactive, CYP2C9 act inactive, MRP resist rev inactive, CYP2C9 inhib inactive and CYP2C19 inhib 87.8.
CC(C)CC(NC(=O)C1CCC(C)CC1)C(=O)Nc1ccc2c(c1)OCCO2 (centres undefined) was read as CYP2C19 activ inactive, MRP1 act inactive, CYP2C9 act inactive, MRP resist rev inactive, CYP2C9 inhib 52 and CYP2C19 inhib inactive.
O=C1C2C3C=CC(C4CC34)C2C(=O)N1/N=C/c1ccc(-c2ccc(F)cc2[N+](=O)[O-])o1 (centres undefined) was read as CYP2C19 activ inactive, MRP1 act inactive, CYP2C9 act inactive, MRP resist rev inactive, CYP2C9 inhib inactive and CYP2C19 inhib inactive.
For COc1cccc(-n2nnnc2SCC(=O)NCCc2ccccc2)c1 the results were CYP2C19 activ inactive, MRP1 act inactive, CYP2C9 act inactive, MRP resist rev inactive, CYP2C9 inhib inactive and CYP2C19 inhib 92.6.
`Cc1cc(C)c2c(CC(=O)Nc3nccs3)coc2c1` gave CYP2C19 activ inactive, MRP1 act inactive, CYP2C9 act inactive, MRP resist rev inactive, CYP2C9 inhib inactive and CYP2C19 inhib inactive.
Cc1ccc(/C(O)=C2/C(=O)C(=O)N(CCCn3ccnc3)C2c2ccccn2)cc1 (centres undefined) was read as CYP2C19 activ inactive, MRP1 act inactive, CYP2C9 act inactive, MRP resist rev inactive, CYP2C9 inhib inactive and CYP2C19 inhib inactive.
Screening COCCCNC(=O)c1ccc(CS(=O)(=O)c2ccc(OC)cc2)o1 returned CYP2C19 activ inactive, MRP1 act inactive, CYP2C9 act inactive, MRP resist rev inactive, CYP2C9 inhib inactive and CYP2C19 inhib inactive.
`COc1ccc(NC(=O)CCC(=O)OCC(=O)c2ccc(Oc3ccc([N+](=O)[O-])cc3)cc2)cc1` gave MRP1 act inactive.
CC(=O)Nc1ccc2[nH]c(C)c(CC=C(Cl)Cl)c(=O)c2c1 was read as CYP2C19 activ inactive, MRP1 act 6.8, CYP2C9 act inactive, MRP resist rev inactive, CYP2C9 inhib inactive and CYP2C19 inhib inactive.
`COc1cccc(NCc2cc(=O)oc3cc(-c4ccccc4)c(O)cc23)c1` gave MRP1 act inactive.
Cc1nn(-c2ccccc2)c2[nH]c(=O)c(CNCCN3CCOCC3)cc12 was read as CYP2C19 activ inactive, MRP1 act inactive, CYP2C9 act inactive, MRP resist rev inactive, CYP2C9 inhib inactive and CYP2C19 inhib inactive.
Cc1cc(C)n2nc(CC(=O)NCc3ccccc3Cl)nc2n1 was read as MRP1 act inactive.
For COc1ccccc1-c1cc(-c2ccc(C)cc2)nc(SCc2nnc(-c3ccccc3)o2)c1C#N the results were CYP2C19 activ inactive, MRP1 act inactive, CYP2C9 act inactive, CYP2C9 inhib 69 and CYP2C19 inhib inactive.
